Screening results as filed in PubChem.
Beta apoptosis = inhibitors of cytokine-induced beta cell apoptosis, primary screen, luminescence | 0.8% of 300,000 active | INS-1E cytokine-induced death, ATP luminescence, 48 h; percent of positive-control rescue, neutral wells zero | protection from apoptosis, % (no concentration beside the values);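 active = Every replicate reaches about 75%, or at least half do and their mean reaches it too, limit read from the data; inconclusive = At least half of replicates reach the limit but their mean does not; inactive = Under half of replicates reach the limit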;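 also: higher means more ATP so stronger rescue from cytokine killing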
Mdm2-MdmX inh = inhibitors of human Mdm2-MdmX association, primary screen, cell-based, luminescence, split luciferase, SaOS-2, uHTS; SaOS-2 split-luciferase Mdm2/MdmX complementation; inhibition, % at 8 µM; 3% of 330,000 active;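 active = inhibition of at least 50% at 8 µM in the primary screen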
Calb FLC = C. albicans growth inhibition with fluconazole, primary screen, CaCi-2 strain, Alamar Blue fluorescence; C. albicans CaCi-2 (fluconazole-resistant clinical isolate) + fluconazole, 48 h; growth inhibition, % (test concentration not listed); 0.57% of 300,000 active;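 active = growth inhibition above about 58% in most replicates, limit read from the data, passing the limit was not always enough; inconclusive = exactly half the replicates above a set limit; inactive = most replicates below a set limit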;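 also: all wells also contain fluconazole at 8 µg/ml as a sub-toxic cotreatment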
SKKanGAS inh = S. pyogenes SKKanGAS growth inhibitors in kanamycin, primary screen, streptokinase expression inhibitor project, SKKanGAS strain, BacTiter-Glo luminescence; inhibition, % at 7.5 µM; AID 1662, 2009; 6 h; 1.3% of 300,000 active;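 active = mean replicate score, as percent of positive control median, at least 50; inconclusive = mean below 50 but one replicate at or above 50; inactive = mean and every replicate below 50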;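 also: strain carries kanamycin resistance gene driven by streptokinase promoter and grows in 40 µg/ml kanamycin; loss of luminescence reflects streptokinase promoter inhibition or plain growth inhibition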
CSC inhib = cancer stem cell viability inhibitors, primary screen, luminescence. cancer stem cell-like cells viability. inhibition, % at 7.5 µM. 1.1% of 300,000 active; in the data active = inhibition above about 75%; inconclusive = no clear call, values can overlap the other calls; tested in HMLE shEcad cells
MPTP inh = mitochondrial permeability transition pore inhibitors, primary screen, biochemical, isolated mouse mitochondria, absorbance; Ca2+ swelling absorbance, 30 min; inhibition, % at 10 µM; 1.4% of 360,000 active;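 active = inhibition of 50% or more, scaled per plate between neutral and stimulator controls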
Numbers stand for hits; n = inactive; u = inconclusive; x = no result given. Most compounds without a hit are left out; they make up all but 5.4% or so of the library.

SMILES | Beta apoptosis | Mdm2-MdmX inh | Calb FLC | SKKanGAS inh | CSC inhib | MPTP inh
Cc1nc(Cl)c(C(=O)NCc2ccccc2)c(C)c1Cl | n | n | n | n | n | n
CN1C(=O)/C(=C/c2cccc(Cl)c2)Sc2ccc(C(=O)NCc3cccnc3)cc21 | n | n | n | n | 96 | n
Cc1ccc(O)c(-c2cc(-c3cccc(Br)c3)n[nH]2)c1 | n | n | 99 | 100 | n | n
Cc1ccc(C(=O)NCc2ccc(Cl)cc2)o1 | n | n | n | n | n | n
O=C(Nc1nnc(-c2ccc3c(c2)OCCO3)o1)c1ccc(Cc2ccccc2)cc1 | x | n | n | 101.7 | x | n
COc1ccc(CN2CCNC(=O)C2CC(=O)NCCc2nc(C)c3c(n2)CCC3)cc1C (configuration not stated) | n | n | n | n | n | n
CCCNC(=O)c1cccc(S(=O)(=O)N2CC3(C)CC2CC(C)(C)C3)c1 (configuration not stated) | n | n | n | n | n | n
O=C1OCc2cc(NC(=O)C3CCCCC3)ccc21 | n | n | n | n | n | n
CCOc1ccc(-c2cc(C(=O)N/N=C(\C)c3cccnc3)c3ccccc3n2)c(OCC)c1 | n | n | n | n | n | n
CCOC(=O)COc1ccc(S(=O)(=O)N2CCN(c3ccccc3F)CC2)cc1 | n | n | 103 | n | n | n
CC/C(=N/NC(=O)c1ccccc1O)c1c(C)[nH]n(-c2ccccc2)c1=O | n | n | 101.1 | 95.4 | 81.4 | n
O=C(OCc1ccccc1)c1ccc2c(c1)-c1ccccc1C2=O | n | n | n | 55 | n | n
O=C(NCc1n[nH]c(=S)n1-c1ccc(F)cc1)c1ccc(S(=O)(=O)N2CCCCC2)cc1 | n | n | n | n | n | n
Cc1[nH]n(-c2ccccc2)c(=O)c1/C=N/NC(=O)c1ccccc1F | x | n | n | 90.3 | x | n
CCc1ccccc1Nc1nn2c(=O)c3ccc(C(=O)NCc4ccccn4)cc3nc2s1 | n | n | n | n | 83 | n
COc1ccc(N2CCN(C(=O)Cc3csc(NC(=O)Nc4ccccc4OC)n3)CC2)cc1 | n | n | n | 66 | x | n
COc1ccc2nc(C)cc(SCC(=O)NNC(=O)COc3ccccc3)c2c1 | n | n | n | n | n | n
CN(C)c1ccc(C(=O)OCC(=O)N2CCCCCC2)cc1 | n | n | n | n | n | n
Cc1nc(-c2ccccc2)sc1C1(C)CC(c2cccc(F)c2)=NO1 (configuration not stated) | n | n | n | n | n | n
c1ccc(-c2ccc(C3=Nn4c(nnc4-c4cccs4)SC3)cc2)cc1 | x | n | n | 51 | n | n
O=C1c2[nH]nc(-c3ccccc3O)c2C(c2cccc(Cl)c2)N1Cc1ccco1 (configuration not stated) | n | n | n | 50 | 92 | n
O=C1CC(c2cccnc2)c2cc3c(cc2N1)OCO3 (configuration not stated) | n | n | n | n | n | n
CCC(C(=O)NCc1ccc(F)cc1)n1nc(C)n2c(cc3occc32)c1=O (configuration not stated) | n | n | n | n | n | n
COc1ccc(/C=C2\Sc3ccc(C(=O)NCc4cccnc4)cc3N(C)C2=O)cc1OC | n | n | n | 66 | n | n
COc1cccc(NCc2cc(=O)oc3cc(C)c(O)cc23)c1 | n | n | n | 99.4 | n | n
SMILES | Beta apoptosis | Mdm2-MdmX inh | Calb FLC | SKKanGAS inh | CSC inhib | MPTP inh
Fc1cccc(-c2cc3nc4c(c(NCc5ccco5)n3n2)CCCC4)c1 | n | n | n | n | 93 | n
CN1CCN(c2c(/C=N/O)c3ccccc3n2C)CC1 | n | n | n | n | n | n
COc1ccc(OC)c(NC(=O)CSc2nnnn2C)c1 | n | n | n | n | x | n
CC(C)CC(=O)Nc1nc(-c2ccc(S(=O)(=O)N3CCOCC3)cc2)cs1 | x | n | n | n | x | n
CC(C)(C)c1ccc(OCC(=O)NNC(=S)NC(=O)c2ccco2)c(Br)c1 | n | n | n | 119 | n | n
O=C(Nc1ccc2ccccc2c1)[C@@H]1C[C@H]1[C@@H](NP(=O)(c1ccccc1)c1ccccc1)c1ccccc1 | n | n | x | x | n | n
COc1ccc(/C=C/C(=O)Nc2ccccc2C(=O)O)cc1 | n | n | n | n | n | n
C[C@]12CCC(O)CC1CCC1C2CC[C@]2(C)C(c3cc(C(F)(F)F)n[nH]3)CCC12 (some centres not stated) | n | n | n | 106 | 112 | n
Cc1ccc(OCC(=O)Nc2ccccc2Sc2ccccc2)c([N+](=O)[O-])n1 | n | n | n | n | n | n
COc1ccc2cc(/C=N/NC(=O)c3ccc(CN(c4cccc(Cl)c4Cl)S(C)(=O)=O)cc3)c(Cl)nc2c1 | n | n | n | n | 85 | n
CC(C)(C)c1ccc(Oc2cccc(C3CC(=O)C(C4NCCc5ccccc54)C(=O)C3n3cncn3)c2)cc1 (configuration not stated) | x | n | n | 96 | n | n
Cc1c(C(=O)Nc2nnc(C3CC3)s2)oc2c(Cl)cccc12 | x | n | n | n | n | n
CC(C)Oc1ccc(S(=O)(=O)N2CCOCC2)cc1NC(=O)CSc1nnc(C2CC2)n1C | x | x | x | x | x | n
CC(C)(C)c1ccc(C(=O)N2CCC2(C)C(=O)Nc2ccc3[nH]ncc3c2)cc1 (configuration not stated) | x | x | x | x | x | n
COC(=O)[C@@]1(Cc2ccc(F)cc2)[C@H]2c3cc(C(=O)N4CCCC4)n(CCF)c3C[C@H]2CN1C(=O)c1ccccc1 | x | x | x | x | x | n
COc1ccc(-n2ccnc2SCC(=O)NCc2ccccc2)c(OC)c1 | n | n | n | n | n | n
CCOC(=O)c1cnc(-n2nc(C)cc2C)nc1Nc1ccc(O)cc1 | 119 | n | n | n | n | n
CCOC(=O)C1=C(CN2c3ccccc3CC2C)NC(=O)NC1c1ccccc1 (configuration not stated) | n | n | n | n | n | n
Cc1ccc(C2=NNC(=O)C(P(=O)(c3ccccc3)c3ccccc3)C2)cc1 (configuration not stated) | n | n | n | n | n | n
COc1cccc(NC(=S)N(CCCN2CCCC(C)C2)Cc2cccs2)c1 (configuration not stated) | n | n | n | n | n | n
CN(C)CCCNC(=O)Cc1ccc(Br)cc1 | n | n | n | n | n | n
CCOc1ccc(C(=O)CCC(=O)N2CCN(c3ccc(O)cc3)CC2)cc1 | n | n | x | x | 81 | n
CCOC(=O)c1c(C)[nH]c(C(=O)C(C)OC(=O)c2cccc(OCc3c(C)noc3C)c2)c1C (configuration not stated) | n | n | n | 50 | n | n
Cc1ccccc1-n1c(=O)c(C#N)cc2c(=O)n3ccccc3nc21 | x | n | 54 | n | n | n
COc1ccc(C(=O)N(CN2CCCC2=O)c2ccc(C)cc2)cc1 | n | n | 103 | n | n | n
COc1ccc(C(=O)CC(=O)C(=O)Nc2ccccc2Cl)cc1 | n | x | n | 56 | n | n
Cc1ccccc1OCC(=O)NNC(=S)NC(=O)c1ccco1 | n | n | n | 115 | x | n
